# Screening data (PubChem)
# PHOSPHO1 inh – blocks human PHOSPHO1 phosphatase activity; Q8TCT1; recombinant PHOSPHO1, absorbance phosphatase assay; inhibition, % at 13.3 µM; actives 1.1% (n = 290,000); AID 1565; in the data active means inhibition above about 60%
# Fh CTSL1 inh – blocks F. hepatica cathepsin L1 in PFM18AAP counter-screen. AID 1906. inhibition, % at 5.96 µM. actives 0.49% (n = 300,000). recombinant F. hepatica cathepsin L1, Z-Leu-Arg-MCA fluorescence;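 active means inhibition above the mean of all tested compounds plus 3 SD, set per screening campaign, cut at about 17% in these data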
# TPT1 inhibitor – inhibitors of Candida albicans tRNA 2'-phosphotransferase TPT1; inhibition, % at 5 µM; actives 0.81% (n = 300,000); recombinant caTPT1, FP RNA substrate dephosphorylation;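 active means inhibition above the mean of all tested compounds plus 3 SD, set per screening campaign, cut at about 24% in these data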
# Rpn11 inh – inhibitors of human proteasome Rpn11; O00487; human 26S proteasome, Ub4-pepOG fluorescence polarization; 20S core pre-blocked with epoxomicin; actives 0.59% (n = 360,000); inhibition, % at 20 µM; AID 588493;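 active means inhibition at 20 µM, scaled to each plate's controls, above about 33%, limit read from the data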
# HNF4A DNA FP – change in binding of human HNF4 alpha to DNA; P41235; HNF4a-FITC DNA binding, fluorescence polarization, 1 h; activity change, % at 10 µM; actives 0.3% (n = 360,000); AID 1224865; in the data active means activity change above about 30%, passing the limit was not always enough
# Target sequence (P41235 whole entry, looked up): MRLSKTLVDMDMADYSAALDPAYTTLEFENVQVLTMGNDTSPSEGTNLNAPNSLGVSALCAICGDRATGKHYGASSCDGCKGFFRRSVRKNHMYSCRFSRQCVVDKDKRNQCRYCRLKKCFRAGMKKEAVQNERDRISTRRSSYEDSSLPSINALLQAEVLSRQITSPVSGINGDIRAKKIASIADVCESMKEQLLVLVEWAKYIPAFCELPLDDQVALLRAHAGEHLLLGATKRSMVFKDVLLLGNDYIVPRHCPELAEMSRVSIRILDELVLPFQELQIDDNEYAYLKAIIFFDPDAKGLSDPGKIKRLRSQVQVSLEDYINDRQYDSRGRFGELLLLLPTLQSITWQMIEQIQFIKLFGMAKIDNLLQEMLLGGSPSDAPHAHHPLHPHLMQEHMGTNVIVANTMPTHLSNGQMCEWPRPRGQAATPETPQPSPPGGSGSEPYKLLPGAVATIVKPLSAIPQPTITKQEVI
# CendR NRP1 mod – alters CendR peptide binding to human NRP-1 | O14786 | FAM-RPARPAR peptide binding to NRP-1, fluorescence polarization | inhibition, % at 25 µM | actives 0.85% (n = 360,000);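 active means inhibition or corrected inhibition above about 18%, plus a signal ratio from 0.5 to 1.5, limit read from the data, passing the limit was not always enough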
# A number is an active result; n = inactive; x = no result given. Most compounds without a hit are left out; they make up all but 3.3% or so of the library.
SMILES,PHOSPHO1 inh,Fh CTSL1 inh,TPT1 inhibitor,Rpn11 inh,HNF4A DNA FP,CendR NRP1 mod
O=C(NCCN1CCCCCC1)C1CCC(CNS(=O)(=O)c2cccc3cccnc23)CC1 (centres undefined),n,39,n,n,n,n
COc1ccc(/C=C(\C#N)C(=O)Nc2cc(S(=O)(=O)N3CCCCC3)ccc2N2CCCCC2)cc1,n,n,n,n,n,n
COc1ccc(C(=O)N2c3ccccc3C(=O)OC2c2ccc3c(c2)OCO3)cc1 (centres undefined),n,n,n,n,n,21
COC(=O)c1ccc(NC(=S)Nc2ccccc2)cc1,n,n,n,n,n,n
COc1ccc(/C(C)=N/NC(=O)CNC(=O)c2ccco2)cc1,n,n,n,n,n,n
O=C(N/N=C/c1ccc(OCc2ccccc2)cc1)c1ccco1,n,22,n,n,n,n
Fc1ccccc1CSc1nc2ccccc2[nH]1,n,n,n,n,n,n
CC1(c2nnc(-c3ccc(Cl)cc3)o2)CC(c2cccc(Cl)c2)=NO1 (centres undefined),n,n,n,n,n,25.1
CC1CCC/C(=N\NC(=S)NCc2ccccc2)C1 (centres undefined),85,n,n,n,n,n
O=C(COC(=O)CNC(=O)C1CCCCC1)Nc1ccc2ccccc2c1,n,27.2,n,n,n,n
O=C1OCCN1N1CCOC1=O,x,x,x,n,n,n
COc1ccccc1C1N=C(c2ccccc2C)NO1 (centres undefined),n,n,n,n,n,n
O=C(CN1C(=O)C2C3C=CC(C3)C2C1=O)Nc1ccc2nccnc2c1 (centres undefined),n,20,n,n,n,n
CN(C)/C=C1\NC(=S)N(c2ccccc2)C1=O,n,n,n,n,n,25
Cc1cccc(-n2nnnc2SCC(=O)c2cc(C)n(Cc3ccco3)c2C)c1,75.9,n,n,n,n,n
COCCNc1cc(N)c([N+](=O)[O-])cc1[N+](=O)[O-],n,n,n,n,45,n
c1ccc(Nc2cc(Nc3ccccc3)[nH]n2)cc1,68.8,n,n,n,n,n
Cc1ccccc1N1CC(=O)N(c2ccccc2C)CC1=O,n,n,n,n,n,n
C=CCn1c(Cc2cccc3ccccc23)n[nH]c1=S,n,n,n,n,n,n
COc1ccccc1OC(C)C(=O)N1CCC(Cc2ccccc2)CC1 (centres undefined),n,n,n,n,n,n
CCOC(=O)c1c(C)oc2c1c(C=NCCC(=O)O)c(O)c1ccccc12,n,n,n,n,n,26
Cc1ccc(OCc2n[nH]c(=S)n2C2CCCCC2)cc1,90.6,n,n,n,n,n
S=c1[nH]ncn1/N=C/c1ccc(N2CCOCC2)cc1,88,n,n,n,n,n
Cc1nnsc1C(=O)N1CCCC(Nc2ccc(C(C)C)cc2)C1 (centres undefined),n,n,n,n,n,n
Cc1nn(-c2ccccc2)c2c1C(c1ccc(O)c(O)c1)N1C(=N2)C(Nc2ccccc2)=Nc2ccccc21 (centres undefined),n,38,n,n,n,n
SMILES,PHOSPHO1 inh,Fh CTSL1 inh,TPT1 inhibitor,Rpn11 inh,HNF4A DNA FP,CendR NRP1 mod
O=C(NCc1ccco1)c1ccccc1,n,n,n,n,n,n
COc1cc(Br)cc(CN2CCN(c3ncccn3)CC2)c1O,n,x,x,n,n,n
CC1CC(=O)Nc2cc([N+](=O)[O-])ccc2N1 (centres undefined),n,n,n,n,n,32
Cc1cc(/C=C2\SC(N)=NC2=O)c(C)n1-c1ccccc1,n,n,n,n,n,n
CC(NC(=O)c1ccc(C(F)(F)F)cc1)C(c1ccccc1)N1CCOCC1 (centres undefined),63,n,n,n,n,n
CCOC(=O)CC1C(=O)NCCN1c1nc2ccc(C)cn2c(=O)c1/C=C1\SC(=S)N(C(C)CC)C1=O (centres undefined),n,n,137,x,x,x
O=C(O)c1nnn(-c2ccc(F)cc2F)c1-c1ccccc1,n,n,n,n,n,n
COC(=O)c1cc2occc2n1Cc1ccc(Cl)cc1,64.2,n,n,n,n,n
O=C(CSc1nc2c(c(C(F)(F)F)n1)CCc1ccccc1-2)NCc1ccco1,n,n,n,n,n,n
